These results are taken from PubChem BioAssay (NCATS).

Records with an inconclusive call do not appear. Calls of active or inactive are those of the source. Unless noted, calls come from the whole dose curve; as a rule, active = well fitted inhibition curve with a large enough effect; inconclusive = small, poorly fitted or top-dose-only effect; inactive = no such curve, though single readings can be large or run the other way.

Test [1] in a line: qHTS profiling of the MIPE4 collection as inhibitors of Plasmodium falciparum (DD2) proliferation (Rep 2) (AID 743346; call rule not given here). The following applies: P. falciparum Dd2 in erythrocytes, SYBR Green DNA, 72 h; at 28.5 µM unless noted. In outline: (§1)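 Erythrocytes infected with P. falciparum (0.3% parasitemia, 2.5% hematocrit) incubated with compounds 72 h at 37 C, 5% CO2. Lysis with saponin/Triton buffer containing SYBR Green I, overnight at room temperature in the dark; DNA fluorescence (485/535 nm) normalised to 0.29 uM artemisinin and DMSO.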
A general note: In qHTS, concentration-response curves come from the screen itself.

Test [2] can be described thus: qHTS profiling of the MIPE4 collection as inhibitors of Plasmodium falciparum (HB3) proliferation (AID 743347; call rule not given here;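 note: plate controls were DMSO vehicle wells for no effect and artemisinin wells for full effect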). The following applies: P. falciparum HB3 in erythrocytes, SYBR Green DNA, 72 h; at 28.5 µM unless noted. In outline:
as §1

Test [3] can be described thus: High-throughput drug toxicity screening in the BPDCN cell line Gen2.2 (AID 1224824; call rule not given here;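 note: cells exposed to compounds for 48 h before reading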). The note with it: Gen2.2 BPDCN cells; at 45.8 µM (top of the series) unless noted. Summed up: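 Readout is ATP luminescence from Gen2.2 cells after two days of drug exposure in serum-containing medium at 37 °C. Values express percent activity, with vehicle defining full signal and 9.2 uM bortezomib defining zero.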

Test [4] can be described thus: High-throughput drug toxicity screening in the BPDCN cell line Cal-1 (AID 1224825; call rule not given here). The note with it: Cal-1 BPDCN cell viability, qHTS; at 45.8 µM (top of the series) unless noted. Summed up:
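Exponentially growing Cal-1 cells, 500 per well in phenol red-free RPMI with 10% FBS, were exposed to compounds for 48 h at 37 °C, 5% CO2. Viability was read by CellTiter-Glo luminescence and normalised to DMSO (100%) and 9.2 uM bortezomib (0%).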

Test [5] in a line: qHTS assay for measurement of the activity of small molecule inhibitors on Zika virus induced Caspase-3 activity in human iPSC derived neural progenitor cells (hNPCs) (AID 1224857). Note: % of control where 0% means no effect; nearly all actives have a fitted effect of over 65% in size. Summed up: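 Cells were plated at 350 per well and grown 16 to 20 hours. Compound pretreatment lasted one hour, after which ZIKV (2 FFU/cell) was added for 6 hours. Percent inhibition was normalized between uninfected and infected controls.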

Test [6] can be described thus: qHTS assay for measurement of the activity of small molecule inhibitors on Zika virus induced Caspase-3 activity in human astrocytoma cells (AID 1224859).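 Note: plate controls were ZIKV-infected untreated cells for no effect and uninfected cells for full effect.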 In outline:
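Percent inhibition of virus-induced caspase-3/7 signal is calculated against uninfected and ZIKV-infected control cells. Cells are SNB-19, infected at 2 FFU/cell for 6 h after 1 h compound exposure.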

The nature of test [7]: qHTS Screen of the MIPE 4.0 Collection Against Ewings Sarcoma (TC71) (AID 1259253). Note: nearly all actives have a fitted effect of over 40% in size. Note: potency is the fitted concentration of half-maximal effect. Summed up:
(§2)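 Here, cells in 5% FBS RPMI were exposed for two days (48 h) to compound dilutions added four hours after plating. ATP-based CellTiter-Glo luminescence measured viability, normalized to vehicle and no-cell blanks.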

A short description of test [8]: qHTS Screen of the MIPE 4.0 Collection Against Ewings Sarcoma (EW8) (AID 1259255).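 For viability: 100% = DMSO-treated cells and 0% = medium-only wells without cells.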 Note: nearly all actives have a fitted effect of over 35% in size. Note: potency is the fitted concentration of half-maximal effect. In outline:
as §2

Test [9] in a line: qHTS Screen of the MIPE 4.0 Collection Against Ewings Sarcoma (TC32) (AID 1259256). Note: nearly all actives have a fitted effect of over 45% in size. Note: potency is the fitted concentration of half-maximal effect. Summed up: as §2
A short description of test [10]: qHTS Screen of the MIPE 4.0 Collection Against Ewings Sarcoma (RDES) (AID 1259252). Note: nearly all actives have a fitted effect of over 35% in size. Note: potency is the fitted concentration of half-maximal effect. In outline:
as §2

For the molecule `Oc1ccc([C@@H]2Oc3ccc(O)cc3[C@@H]3CCC[C@@H]32)cc1`, in test [1], the parasite growth, % of control (lower = inhibition) was found to be 47%. Moreover, the growth, % of control in test [2] turned out to be 81.1%. In [3], the cell viability, % of control (lower = more cytotoxic) came to 90.8%. The viability (% of control) in test [4] came to 14.4%. Also, the Potency result in test [5] and in test [6] was “inactive” each time. Also, the Potency is 26.4 µM (active) in test [7], 10.5 µM (active) in test [8] and 9.35 µM (active) in test [9].
For the molecule `CN(CC(=O)N(Cc1ccc(C2CCCCC2)cc1)c1ccc(C(=O)O)c(O)c1)S(=O)(=O)c1c(F)c(F)c(F)c(F)c1F`, in test [1], the parasite growth, % of control (lower = inhibition) was determined as 53.5%. The growth, % of control in test [2] turned out to be 27.9%. For the same molecule, in test [3], the cell viability, % of control (lower = more cytotoxic) stood at 52.5%. In test [4], the viability (% of control) is 3.33%. The Potency entry in test [5] and in test [6] was “inactive” in each case. Further, the results for the Potency in test [10], in test [8] and in test [9] were 18.7 µM (active), 9.35 µM (active) and 6.62 µM (active), respectively.
For the molecule `N#Cc1cc(NC(=O)Nc2nnc(-c3ccncc3)s2)ccc1-c1cn[nH]c1`, in test [1], the parasite growth, % of control (lower = inhibition) was 74.6%. Further, the growth, % of control in test [2] was found to be 41.3%. For the same molecule, the cell viability, % of control (lower = more cytotoxic) in test [3] amounted to 92.3%. Moreover, the viability (% of control) in [4] was 111%. In addition, the Potency entry in [5], in test [6], in test [7], in test [8] and in [9] was “inactive” each time.
As to `CN(C)CC[C@H](c1ccc(Cl)cc1)c1ccccn1`, the parasite growth, % of control (lower = inhibition) in test [1] is 36.2%. In addition, in test [2], the growth, % of control is 95.2%. Moreover, the cell viability, % of control (lower = more cytotoxic) in [3] is 120%. The viability (% of control) in test [4] is 98.4%. The Potency entry in test [5], in test [6], in [10], in test [8] and in test [9] was “inactive” in each case.
In turn, `N#Cc1c(C2CCNCC2)cc(-c2c(O)cccc2OCC2CC2)nc1N` gave a parasite growth, % of control (lower = inhibition) in test [1] of 15.7%. The growth, % of control in test [2] is 5.66%. Besides, the cell viability, % of control (lower = more cytotoxic) in test [3] worked out at 7.25%. For the same molecule, in [4], the viability (% of control) amounted to 5.17%. The Potency entry in test [5] and in test [6] was “inactive” each time. Also, the Potency was 10.5 µM (active) in test [7], 14.8 µM (active) in [8] and 14.8 µM (active) in test [9].
`O=C1c2cccc(O)c2C(=O)c2c(O)cc(CO)cc21`: the cell viability, % of control (lower = more cytotoxic) in test [3] came to 161%. Moreover, the viability (% of control) in test [4] turned out to be 116%. Also, the Potency result in test [5], in test [6], in test [7], in test [8] and in [9] was “inactive” throughout.
Molecule `N#Cc1c(NC(=O)c2cccc3ccccc23)sc2c1CCCC2` displayed a parasite growth, % of control (lower = inhibition) in test [1] of 90%. For the same molecule, the growth, % of control in [2] came to 69.7%. Also, the cell viability, % of control (lower = more cytotoxic) in test [3] was 83.4%. Besides, the viability (% of control) in [4] was 9.83%. For the same molecule, the Potency result in test [5] and in [6] was “inactive” each time. The results for the Potency in test [7], in test [8] and in [9] were 0.526 µM (active), 0.469 µM (active) and 0.235 µM (active), respectively.
In [1], `C=CC(=O)Nc1ccc2ncnc(Nc3ccc(OCc4cccc(F)c4)c(Cl)c3)c2c1` showed a parasite growth, % of control (lower = inhibition) of 16.4%. This molecule came in with a growth, % of control in [2] of 5.29%. The cell viability, % of control (lower = more cytotoxic) in test [3] worked out at 13%. For the same molecule, in test [4], the viability (% of control) came out at 2.97%. Besides, the Potency entry in [5] and in test [6] was “inactive” in each case. Further, the Potency was 1.18 µM (active) in test [7], 2.09 µM (active) in test [8] and 0.833 µM (active) in test [9].
`OC[C@H]1OC(O)C[C@@H](O)[C@H]1O` (some centres not stated) registered a growth, % of control in test [2] of 86.6%. The cell viability, % of control (lower = more cytotoxic) in test [3] turned out to be 118%. In addition, in test [4], the viability (% of control) amounted to 115%. In addition, the Potency entry in test [5], in [6], in [10], in [8] and in [9] was “inactive” throughout.
`O=C(C=CC#Cc1cccc(NS(=O)(=O)c2ccccc2)c1)NO` yielded a parasite growth, % of control (lower = inhibition) in [1] of 8.22%. The molecule also yielded a growth, % of control in test [2] of 4.3%. Besides, the cell viability, % of control (lower = more cytotoxic) in [3] was found to be 4.86%. The viability (% of control) in test [4] was 3.48%. In addition, the Potency result in test [5] and in [6] was “inactive” in each case. Moreover, the Potency in [10] is 1.87 µM (active); in test [8], 0.935 µM (active); in [9] it was 0.833 µM (active).
